Test [1] is described as follows: qHTS assay for small molecule agonists of the p53 signaling pathway (AID 651631; calls by dose curve; also: nearly all actives have a fitted effect of over 15% in size; also: potency is read from the fitted curve at half-maximal effect). The essentials:
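HCT-116 cells carrying a beta-lactamase reporter under p53 response elements were dosed with compound for 16 h at 37 °C. LiveBLAzer B/G FRET substrate was then added for 2 h at room temperature, and fluorescence intensity was read to detect pathway agonism.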
In general terms: Quantitative high-throughput screening tests each substance at several concentrations.

A short description of test [2]: qHTS assay for small molecules that induce genotoxicity in human embryonic kidney cells expressing luciferase-tagged ATAD5 (AID 651632). Also: nearly all actives have a fitted effect of over 15% in size. Also: potency is read from the fitted curve at half-maximal effect. In a few lines: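 Genotoxicity read-out via ATAD5-luciferase: HEK293T cells, 16 hr compound incubation at 37C, Amplite detection.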
Test [3] can be described thus: qHTS assay for small molecule agonists of the p53 signaling pathway - cell viability (AID 651633; calls by dose curve; also: nearly all actives have a fitted effect of over 30% in size; also: potency is read from the fitted curve at half-maximal effect). The essentials:
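p53RE-bla cells, seeded at 4,000 per well and rested 5 h at 37 C/5% CO2, received compounds in DMSO for 16 h at 37 C. CellTiter-Glo was then added, and luminescence was read after 30 min at room temperature to gauge cytotoxicity.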

A short description of test [4]: qHTS assay for small molecules that induce genotoxicity in human embryonic kidney cells expressing luciferase-tagged ATAD5 - cell viability (AID 651634; calls by dose curve; also: nearly all actives have a fitted effect of over 25% in size; also: potency is read from the fitted curve at half-maximal effect). In a few lines:
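Live-cell protease activity (CellTiter-Fluor, fluorescence) indicates viability. HEK293T cells with luciferase-tagged ATAD5; 15.5 hr compound treatment at 37C.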

Test [5] can be described thus: qHTS assay for small molecule disruptors of the mitochondrial membrane potential - cell viability (AID 720634; calls by dose curve; also: nearly all actives have a fitted effect of over 20% in size; also: potency is read from the fitted curve at half-maximal effect). In a few lines: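 Human hepatoma HepG2 cells were treated for 1 hr with test chemicals, then given m-MPI dye and CellTiter-Glo. Cell viability reflects luminescence proportional to cellular ATP.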
Test [6] is described as follows: qHTS assay to test for compound auto fluorescence at 590 nm (red) in HepG2 cells (AID 720674). The essentials:
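Intrinsic compound fluorescence in the red window (Ex/Em 540/590 nm) is measured in attached HepG2 cells exposed for 1 hr, DMSO vehicle as baseline, benchmarked to Rose Bengal sodium.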

Test [7] is described as follows: qHTS assay to test for compound auto fluorescence at 535 nm (green) in HepG2 cells (AID 720675).
Test [8] in a line: qHTS assay to test for compound auto fluorescence at 590 nm (red) in HEK293 cells (AID 720679). In a few lines: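 Plates of HEK293 cells (10% dialyzed FBS) are treated with 23 nL compound or DMSO vehicle after a 4-5 hr attachment period, incubated overnight at 37C, and read for red fluorescence at 540/590nm.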
Test [9] can be described thus: qHTS assay to test for compound auto fluorescence at 535 nm (green) in HEK293 cells (AID 720680).
Test [10] in a line: qHTS assay to test for compound auto fluorescence at 460 nm (blue) in HEK293 cell free culture (AID 720681). The essentials:
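Test compounds were pinned into cell-free culture medium (DMEM with 10% FBS) and fluorescence was read directly at Ex/Em 405/460 nm. Signals were expressed as fluorescence equivalents of triamterene, with DMSO vehicle as control.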

The nature of test [11]: qHTS assay to test for compound auto fluorescence at 535 nm (green) in HEK293 cell free culture (AID 720682). The essentials:
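Green-label autofluorescence (485 nm excitation, 535 nm emission) measured on compound added to cell-free culture medium (DMEM, 10% FBS). Output is expressed relative to fluorescein.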

Test [12] can be described thus: qHTS assay to test for compound auto fluorescence at 590 nm (red) in HEK293 cell free culture (AID 720683). In a few lines:
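Tox21 10K library compounds were pinned into cell-free DMEM with 10% FBS and fluorescence was read at excitation 540 nm. Activity is expressed as Rose Bengal sodium equivalency.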

Test [13] in a line: qHTS assay to test for compound auto fluorescence at 590 nm (red) in HepG2 cell free culture (AID 720684). In a few lines: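 Measured in medium alone (MEM containing 10% FBS) following pintool addition of compound; emission at 590 nm with 540 nm excitation, referenced to Rose Bengal sodium.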
The nature of test [14]: qHTS assay to test for compound auto fluorescence at 460 nm (blue) in HepG2 cell free culture (AID 720685). The essentials: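 Compound (23 nL) or DMSO pinned into cell-free MEM with 10% FBS; blue fluorescence read at 405/460 nm excitation/emission, expressed as auto-fluorescence equivalency to triamterene.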
A short description of test [15]: qHTS assay to test for compound auto fluorescence at 535 nm (green) in HepG2 cell free culture (AID 720686).
The nature of test [16]: qHTS assay to test for compound auto fluorescence at 460 nm (blue) in HepG2 cells (AID 720687). The essentials:
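Cells (2,000/well in MEM with 10% FBS) attached overnight at 37 C, then were exposed to compound or DMSO for 1 hr at 37 C, 5% CO2. Fluorescence read at Ex/Em 405/460 nm, expressed as triamterene-equivalent signal.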

Test [17] has as its target Glucocorticoid receptor (Homo sapiens) (UniProt P04150). Kind of test: qHTS assay to identify small molecule agonists of the glucocorticoid receptor (GR) signaling pathway (AID 720691; active = well fitted activation curve with a large enough effect in the signal ratio in the repeat runs, not every such curve was filed as active; the % refers to the signal ratio). The essentials: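 Beta-lactamase reporter activity, read as fluorescence intensity, was measured in GR-bla HeLa cells exposed to compounds for 18 h at 37 C and then loaded with LiveBLAzer B/G FRET substrate for 2 h at room temperature.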

Test [18] has the same target. Kind of test: qHTS assay to identify small molecule antagonists of the glucocorticoid receptor (GR) signaling pathway (AID 720692; active = well fitted inhibition curve with a large enough effect in the signal ratio in the repeat runs, not every such curve was filed as active; the % refers to the signal ratio). The essentials:
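Fluorescence from cleaved LiveBLAzer B/G FRET substrate reports GRE-driven beta-lactamase in HeLa cells; compounds are tested against 5 nM dexamethasone (final) over 18 h at 37 C, substrate incubation 2 h at room temperature.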

A short description of test [19]: qHTS assay to test for compound auto fluorescence at 460 nm (blue) in HEK293 cells (AID 720678). The essentials:
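After cell attachment (4-5 hr, 37C), compounds were pinned onto HEK293 monolayers in 10% dialyzed FBS medium. The blue channel (405/460 nm) was read following overnight culture. Equivalency was calculated against triamterene.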

Test [20] can be described thus: qHTS assay for small molecule disruptors of the mitochondrial membrane potential (AID 720635). Also: potency is read from the fitted curve at half-maximal effect. In a few lines: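 HepG2 cells (2,000/well) attached overnight at 37C, then took compound for 1 hr at 37C, 5% CO2. Mito-MPS dye was added for 30 min; fluorescence was read at 490/535 nm (monomers) and 540/590 nm (aggregates).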

The values below come from PubChem BioAssay (Tox21).

Structures are written as SMILES. Values joined by “and” are separate entries in the source; they are usually repeats but may differ in a detail not shown here. Equal entries are not always repeated. Records with an inconclusive call do not appear. The source holds several records for some structures; these can differ, active in one and inactive in another. Active and inactive are the calls of the source. Unless noted, calls follow the shape of the dose curve; as a rule, active = well fitted curve in the direction sought with a large enough effect in the repeat runs; inconclusive = weak or mixed curves; inactive = no such curve, though single readings can be large; an effect the other way counts as inactive or inconclusive.

Chain of Glucocorticoid receptor (Homo sapiens) (P04150 whole entry, looked up): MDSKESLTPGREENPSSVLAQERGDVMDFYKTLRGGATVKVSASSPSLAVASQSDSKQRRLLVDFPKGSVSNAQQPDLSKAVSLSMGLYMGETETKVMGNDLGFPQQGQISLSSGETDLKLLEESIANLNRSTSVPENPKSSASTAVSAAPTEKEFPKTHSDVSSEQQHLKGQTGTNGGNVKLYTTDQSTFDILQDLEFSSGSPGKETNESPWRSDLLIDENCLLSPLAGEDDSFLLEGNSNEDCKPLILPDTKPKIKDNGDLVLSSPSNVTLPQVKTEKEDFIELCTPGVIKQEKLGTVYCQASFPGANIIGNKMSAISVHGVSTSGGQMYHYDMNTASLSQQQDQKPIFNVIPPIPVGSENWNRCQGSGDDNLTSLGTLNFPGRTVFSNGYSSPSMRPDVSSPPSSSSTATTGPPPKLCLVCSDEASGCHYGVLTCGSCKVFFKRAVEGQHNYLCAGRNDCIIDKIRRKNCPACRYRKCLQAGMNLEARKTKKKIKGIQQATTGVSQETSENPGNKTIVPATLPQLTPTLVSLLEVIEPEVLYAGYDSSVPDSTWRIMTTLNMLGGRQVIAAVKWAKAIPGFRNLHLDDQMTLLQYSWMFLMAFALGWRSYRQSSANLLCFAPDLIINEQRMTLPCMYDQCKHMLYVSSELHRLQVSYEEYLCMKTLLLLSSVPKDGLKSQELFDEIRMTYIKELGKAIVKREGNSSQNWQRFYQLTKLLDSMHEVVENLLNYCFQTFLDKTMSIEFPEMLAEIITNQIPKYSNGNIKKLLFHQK

As for `O=S1(=O)OC(c2cc(Br)c(O)c(Br)c2)(c2cc(Br)c(O)c(Br)c2)c2ccccc21`, the Potency result in [1], in test [2] and in test [18] was “inactive” throughout. For the same compound, the Potency in test [3] is 44.5 µM (active); in test [4], 25 µM (active); in test [5] it was 28.1 µM (active). Moreover, the compound was called inactive in [6], in test [7], in test [8], in [9], in test [10] and in test [11]. Besides, the result in [12], in test [13], in [14], in test [15], in [16] and in [17] was inactive.

On to `CN1C[C@H](CNC(=O)OCc2ccccc2)C[C@@H]2c3cccc4c3c(cn4C)C[C@H]21`, for which the Potency entry in test [1], in test [2], in test [4] and in test [5] was “inactive” each time. Further, the result in test [6], in test [7], in test [19], in test [8], in test [9] and in [10] was inactive. Further, the compound was called inactive in test [11], in [12], in test [13], in [14], in test [15] and in test [16]. The call in [17] was inactive.

Turning to `O=C(O)COc1ccc(Cl)cc1`, the Potency result in [1], in [2], in test [3], in test [4], in test [5] and in test [18] was “inactive” each time. For the same compound, the outcome in test [6], in test [7], in test [19], in test [8], in test [9] and in test [10] was inactive. The compound was called inactive in test [11], in test [12], in test [13], in [14], in test [15] and in test [16].

For `CCC(C)(NC(=O)c1cc(Cl)c(C)c(Cl)c1)C(=O)CCl` (stereo not given), the Potency is 27.5 µM (active) in test [1] and 61.5 µM (active) in test [3]. Further, in test [2], the Potency result is “inactive”. For the same compound, the call in [6], in test [7], in test [8], in test [9], in [10] and in [11] was inactive. Further, the call in test [12], in test [13], in [14], in test [15] and in test [16] was inactive.

Turning to `CCOc1ccc(C(C)(C)COCc2cccc(Oc3ccccc3)c2)cc1`, the Potency entry in test [1], in test [2], in test [3], in [4], in test [5] and in [18] was “inactive” each time. The result in [6], in test [7], in [19], in [8], in [9] and in [10] was inactive. The outcome in [11], in test [12], in test [13], in test [14], in test [15] and in [16] was inactive.

Turning to `C=CC(=O)OC(C)(C)C`, the Potency entry in test [1], in test [2], in test [3], in test [4] and in test [18] was “inactive” in each case. The compound was called inactive in test [6], in test [7], in test [19], in [8], in test [9] and in [10]. Further, the result in test [11], in test [12], in test [13], in test [14], in [15] and in test [16] was inactive.

Regarding `c1ccc(CN2CCNCC2)cc1`, the Potency entry in test [1], in [2], in [3], in [4], in test [5] and in test [18] was “inactive” each time. The compound was classed as inactive in test [6], in test [7], in test [19], in test [8], in [9] and in [10]. Also, the compound was classed as inactive in test [11], in test [12], in [13], in test [14], in test [15] and in test [16].

For `CCC(COC(=O)c1cc(OC)c(OC)c(OC)c1)(c1ccccc1)N(C)C` (stereo not given), the Potency entry in test [1], in [2], in [3], in test [4], in [5] and in test [18] was “inactive” throughout. The call in test [6], in [7], in [8], in [9], in test [10] and in [11] was inactive. In addition, the call in test [12], in [13], in test [14], in test [15], in test [16] and in [17] was inactive.

Regarding `C=CC(=O)NCNC(=O)C=C`, the Potency result in test [1], in test [2], in [3] and in test [4] was “inactive” throughout. For the same compound, the compound was called inactive in [6], in [7], in test [19], in test [8], in [9] and in test [10]. The compound was classed as inactive in [11], in test [12], in test [13], in [14], in test [15] and in [16]. The result in test [17] was inactive.

As to `BrCCCCBr`, the Potency result in test [1], in test [2], in test [3], in test [4], in test [5] and in test [18] was “inactive” in each case. Also, the compound was classed as inactive in [6], in [7], in [8], in test [9], in [10] and in [11]. In addition, the call in test [12], in test [13], in test [14], in test [15], in test [16] and in [17] was inactive.

Consider `CCC(Br)(CC)C(=O)NC(N)=O`, for which the Potency entry in test [1], in test [3], in test [4] and in test [5] was “inactive” throughout. The outcome in test [6], in test [7], in test [19], in [8], in [9] and in test [10] was inactive. Further, the outcome in [11], in test [12], in [13], in test [14], in test [15] and in [16] was inactive.

Consider `S=C=NCc1ccccc1`, for which the Potency was 69.3 µM (active) in [1] and 55 µM (active) in [20]. Moreover, the Potency entry in test [3], in test [5] and in test [18] was “inactive” in each case. The result in [6], in test [7], in test [19], in test [8], in test [9] and in test [10] was inactive. In addition, the result in test [11], in test [12], in [13], in test [14], in test [15] and in test [16] was inactive.

In the case of `Cl/C=C\Cl`, the Potency result in [2], in test [3], in test [4], in test [5], in test [20] and in [18] was “inactive” in each case. Besides, the compound was called inactive in [6], in test [7], in test [19], in test [8], in test [9] and in [10]. Besides, the result in [11], in test [12], in test [13], in [14], in test [15] and in [16] was inactive.

On to `O=C(CCl)c1ccc(Cl)cc1Cl`, for which the Potency in [2] is 18.8 µM (active) and 43.3 µM (active); in test [3], 5.96 µM (active) and 9.69 µM (active) and inactive. Besides, the Potency entry in [4] and in test [5] was “inactive” throughout. Further, the compound was classed as inactive in [6], in test [7], in [19], in [8], in [9] and in test [10]. The compound was called inactive in test [11], in [12], in [13], in test [14], in test [15] and in test [16].
